Compound activity (PubChem BioAssay)
An excerpt weighted towards active compounds, which were near 11% of everything screened.
G9a inh – blocks human histone lysine methyltransferase G9a. 350,000 tested, 8.8% active. G9a H3K9 monomethylation, AlphaScreen, 2 h. Potency, µM (top dose mostly 102 µM), most hits filed as inhibitors; further: nearly all actives have a fitted effect of over 75% in size
Target sequence (Q96KQ7 913-1193 limits assumed): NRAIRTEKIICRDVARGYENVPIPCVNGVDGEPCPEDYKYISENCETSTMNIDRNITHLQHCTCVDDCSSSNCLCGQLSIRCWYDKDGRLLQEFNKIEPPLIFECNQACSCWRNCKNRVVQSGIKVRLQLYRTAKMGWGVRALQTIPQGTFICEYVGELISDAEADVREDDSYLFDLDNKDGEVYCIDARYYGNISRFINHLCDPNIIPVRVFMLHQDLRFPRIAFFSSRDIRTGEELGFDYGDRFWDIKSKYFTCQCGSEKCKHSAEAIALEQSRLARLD
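Readings reflect AlphaScreen signal from monomethyl-H3K9 antibody detection. HMT at 20 nM; substrate b-H3K9 500 nM; cofactor SAM 20 uM; 2 h RT reaction; compounds tested as titrations in qHTS with 15 min preincubation.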
JMJD2A Tudor – blocks the human JMJD2A Tudor domain. Potency, µM (series often up to 114 µM), most hits filed as inhibitors. AlphaScreen JMJD2A-Tudor / H3K4me3 peptide binding. 390,000 tested, 4.4% active. O75164; further: nearly all actives have a fitted effect of over 50% in size
BAZ2B block – inhibitors of human BAZ2B bromodomain; Q9UIF8; AlphaScreen BAZ2B-H3K14Ac peptide displacement; Potency, µM (titrated, usually from 114 µM), most hits filed as inhibitors; 360,000 tested, 4.4% active; AID 504333; further: nearly all actives have a fitted effect of over 60% in size
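BAZ2B (50 nM) with biotin-H3(5-23)K14Ac peptide (50 nM) in PBS pH 7.4, 0.01% Tween-20, preformed 30 min, then compound 30 min at room temperature; top concentration 110uM. AlphaScreen streptavidin donor/nickel chelate acceptor beads (10 ug/mL final), 20 min dark, signal read.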
HP1b chromo inh – inhibitors of HP1-beta chromodomain binding to methylated histone tails | P83916 | AlphaScreen HP1-beta / biotin-H3K9me3 peptide binding | Potency, µM (top dose mostly 114 µM), most hits filed as inhibitors | 390,000 tested, 0.56% active; further: nearly all actives have a fitted effect of over 70% in size
Target sequence (P83916 whole entry, looked up): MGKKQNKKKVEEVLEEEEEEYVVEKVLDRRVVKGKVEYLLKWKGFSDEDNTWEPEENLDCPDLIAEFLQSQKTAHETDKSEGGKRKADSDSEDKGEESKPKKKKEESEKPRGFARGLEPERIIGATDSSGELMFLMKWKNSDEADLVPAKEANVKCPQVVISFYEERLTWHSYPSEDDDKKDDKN
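AlphaScreen: HP1-beta (50 nM) preformed 30 min with biotin-H3(1-18)K9me3 peptide (50 nM) in PBS pH 7.4, 0.01% Tween-20. Compound added for 30 min at RT, then streptavidin donor/nickel chelate acceptor beads (10 ug/mL) for 30 min.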
L3MBTL1 inh – L3MBTL1 (human) inhibition. Q9Y468. AlphaScreen L3MBTL1–H3K9me1 peptide binding. Potency, µM (doses to about 57.1 µM), usual class: inhibitors. 230,000 tested, 0.66% active; further: nearly all actives have a fitted effect of over 60% in size
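L3MBTL1 (50 nM) pre-complexed 30 min with biotinylated H3(1-15)K9me1 peptide (75 nM), then compounds added for 30 min at room temperature; AlphaScreen streptavidin donor/nickel chelate acceptor beads (10 ug/mL final) read after 30 min dark incubation.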
PI5P4K alpha inh – inhibitors of human PI5P4K alpha; P48426; PI5P4Kalpha enzyme, ADP-Glo luminescence, 60 min; hits give low values; max response, %; 330,000 tested, 1.2% active; AID 652105; active means max response of -50% or lower; inconclusive means between -30% and -50%; inactive means -30% or higher; further: value at the top dose of about 77 µM
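qHTS, 1536-well: enzyme/substrate mix, compound by pin tool, 5 microM ATP final; RT 60 min; ADP-Glo reagents 1 (45 min) then 2 (30 min); luminescence.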
Each line names hits and unclear results; the compound was inactive in the other large screens; ! = not active in a repeat. Unless noted, the call rests on the fitted dose curve; in most records, active means well fitted inhibition curve with a large enough effect; inconclusive means small, poorly fitted or top-dose-only effect; inactive means no such curve, though single readings can be large or run the other way.

NC(=O)C1CCN(c2ncnc3c2cnn3-c2cccc(Cl)c2)CC1	none (no result: L3MBTL1 inh, PI5P4K alpha inh)
Cc1cccc(OCC(=O)Nc2ccc(C(=O)Nc3ccccc3C(=O)O)cc2)c1	PI5P4K alpha inh -52 (no result: G9a inh, JMJD2A Tudor, BAZ2B block, HP1b chromo inh, L3MBTL1 inh)
COc1ccc(-c2cc(NC=O)c3ncc(-c4cccc(C(C)=O)c4)n3c2)cc1	none (no result: G9a inh, JMJD2A Tudor, BAZ2B block, HP1b chromo inh, L3MBTL1 inh)
CN(C)c1ccc(/C=C/c2cc[n+](C)cc2)cc1	G9a inh 10µM, BAZ2B block inconclusive (no result: L3MBTL1 inh)
Cc1ccc(C)c(SCC(=O)Nc2cc(S(=O)(=O)N3CCOCC3)ccc2C)c1	G9a inh 14µM
Cc1ccc(S(=O)(=O)NCC2CCCO2)cc1 (stereo unspecified)	none
CCOC(=O)c1c(NC(=O)c2cc3ccccc3c(=O)o2)sc2c1CCC(C(C)(C)C)C2 (stereo unspecified)	none (no result: L3MBTL1 inh, PI5P4K alpha inh)
Fc1cccc(CSc2ccc(-c3ccc4c(c3)OCO4)nn2)c1	none
Cc1ccc(C(=O)N/C(=C/c2ccc(N(C)C)cc2)C(=O)NCC2CCCO2)cc1 (stereo unspecified)	G9a inh 28µM (no result: L3MBTL1 inh)
O=C(c1cccnc1)N1CCN(Cc2cccc(Br)c2)CC1	G9a inh 13µM, JMJD2A Tudor 3.5µM, HP1b chromo inh 50µM (no result: L3MBTL1 inh, PI5P4K alpha inh)
C/C(=N\Nc1nc(C)cc(=O)[nH]1)C1CC1	G9a inh 7.9µM, JMJD2A Tudor 18µM
Fc1ccc(NC(=S)Nc2ccc3nccnc3c2)cc1	G9a inh 40µM
CCCCc1cc(=O)oc2c(C)c(OCC(=O)N3CCC(C(=O)O)(c4ccccc4)CC3)ccc12	G9a inh 3.2µM
CC1CCCN(c2ncnc3c2cnn3-c2ccc(F)cc2)C1 (stereo unspecified)	none (no result: L3MBTL1 inh, PI5P4K alpha inh)
CCc1ccc(S(=O)(=O)c2nnn3c2nc(NCCC(C)C)c2cc(Cl)ccc23)cc1	none (no result: L3MBTL1 inh, PI5P4K alpha inh)
C#CCOCCOCCOCCNc1nc(N2CCN(C(=O)[C@H](CCCCN)n3cc(CN)nn3)CC2)nc(N2CCN(C(=O)[C@H](CO)n3cc([C@@H](N)C(C)C)nn3)CC2)n1	none (no result: G9a inh, BAZ2B block)
CCn1c(=O)c2sccc2n2c(CCCC(=O)N3CCN(c4cc(C)ccc4C)CC3)nnc12	none (no result: L3MBTL1 inh, PI5P4K alpha inh)
COc1ccccc1CNC(=O)c1ccc2ccccc2n1	BAZ2B block 79µM (no result: L3MBTL1 inh)
O=C(O)c1ccccc1NS(=O)(=O)c1ccc(N/N=C/c2ccc(O)c(O)c2)c([N+](=O)[O-])c1	JMJD2A Tudor 28.2µM, HP1b chromo inh 14.1µM, PI5P4K alpha inh -95.8 (no result: G9a inh, BAZ2B block, L3MBTL1 inh)
COc1ccccc1C(=O)N1CCCCC1CCN1CCOCC1 (stereo unspecified)	none (no result: L3MBTL1 inh, PI5P4K alpha inh)
Cc1ccc(C)c(NC(=O)CSc2nc(=O)n(Cc3ccncc3)c3c2CCC3)c1	none (no result: L3MBTL1 inh, PI5P4K alpha inh)
COC(=O)c1ccc(N2CCC(C)CC2)c(N)c1	G9a inh 8.9µM, JMJD2A Tudor inconclusive, HP1b chromo inh inconclusive (no result: L3MBTL1 inh, PI5P4K alpha inh)
Cc1cc(C)c(S(=O)(=O)NCc2ccc3c(c2)CCN3C(=O)c2ccccc2)c(C)c1	none (no result: L3MBTL1 inh, PI5P4K alpha inh)
Cc1ccc(C2CC(=O)Oc3ccc(C(C)(C)C)cc32)cc1 (stereo unspecified)	none (no result: JMJD2A Tudor, BAZ2B block, HP1b chromo inh, L3MBTL1 inh, PI5P4K alpha inh)
COc1ccc(C(=O)Nc2sc3c(c2C(=O)O)CC(C)(C)OC3)cc1	none
CC(=NNC(=S)N1CCCCC1)c1cccc(C)n1	JMJD2A Tudor 25µM, HP1b chromo inh inconclusive (no result: G9a inh, BAZ2B block, L3MBTL1 inh)
Cc1cc(N2C(=O)C(O)=C(C(=O)c3ccc(C)o3)C2c2cccc(Oc3ccccc3)c2)no1 (stereo unspecified)	JMJD2A Tudor 35µM, PI5P4K alpha inh inconclusive (no result: G9a inh, L3MBTL1 inh)
COc1cc(/C=C2\SC(=O)N(CC(=O)Nc3ccccc3F)C2=O)cc(Cl)c1O	G9a inh inconclusive, BAZ2B block inconclusive, PI5P4K alpha inh inconclusive
CCOC(=O)c1c(C)[nH]c(C)c1S(=O)(=O)N(C)CC(=O)Nc1ccc(C)cc1C	none (no result: L3MBTL1 inh, PI5P4K alpha inh)
Cc1ccccc1Nc1nnc(SCC(=O)N(C)C2CCS(=O)(=O)C2)s1 (stereo unspecified)	G9a inh 32µM
O=C1CS/C(=N\N=C\c2ccco2)N1c1ccccc1	G9a inh inconclusive, JMJD2A Tudor inconclusive, BAZ2B block 50µM, PI5P4K alpha inh inconclusive
Cc1nc2ccc(S(=O)(=O)N(CC(=O)Nc3ccc(Cl)cc3)Cc3ccccc3)cc2s1	none (no result: L3MBTL1 inh, PI5P4K alpha inh)
CC(=O)Nc1ccc(S(=O)(=O)Nc2ccc3c(c2)n(C)c(=O)n3C)c(C)c1	BAZ2B block 50µM (no result: L3MBTL1 inh)
